From PubChem
PrPC TRFRET – cell surface PrPC inhibition, primary TR-FRET screen. TR-FRET read-out. inhibition, % at 13.8 µM. hit rate 0.43% among 370,000; in the data active = inhibition above about 24%; note: 0% = median of the test wells and 100% = reference compound wells
PfHsp40 rescue – rescue of PfHsp40-mediated yeast toxicity; S. cerevisiae expressing PfHsp40, growth rescue, ATP luminescence; growth rescue, % at 12.5 µM; hit rate 0.68% among 340,000; AID 504582; in the data active = growth rescue above about 28%, passing the limit was not always enough;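 note: yeast W303a lacking pdr1 and pdr3 grown in galactose medium; growth measured after three days at 30 °C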
MazF activator – activators of E. coli MazEF toxin-antitoxin RNase | activation, % at 20 µM | FAM/BHQ RNA-DNA oligo cleavage fluorescence, 5 h | P0AE70 | hit rate 0.32% among 350,000; in the data active = activation above about 50%
Target sequence (P0AE70 whole entry, looked up): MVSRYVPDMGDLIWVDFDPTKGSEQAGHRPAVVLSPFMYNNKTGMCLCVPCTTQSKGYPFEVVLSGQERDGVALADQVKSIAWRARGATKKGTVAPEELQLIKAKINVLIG
PrP 5UTR inh – suppresses PrP 5' UTR mRNA reporter expression; cell-based PrP 5' UTR mRNA reporter, plate reader; inhibition, % (no concentration beside the values); hit rate 0.35% among 340,000; AID 488862; in the data active = inhibition above about 52%; note: 0 = median of the neutral control wells
DUSP3 inh – DUSP3 (human) phosphatase inhibition. inhibition, % at 13.3 µM. recombinant VHR phosphatase, pNPP absorbance. hit rate 0.52% among 290,000; in the data active = inhibition above about 50%
Target sequence (P51452 whole entry, looked up): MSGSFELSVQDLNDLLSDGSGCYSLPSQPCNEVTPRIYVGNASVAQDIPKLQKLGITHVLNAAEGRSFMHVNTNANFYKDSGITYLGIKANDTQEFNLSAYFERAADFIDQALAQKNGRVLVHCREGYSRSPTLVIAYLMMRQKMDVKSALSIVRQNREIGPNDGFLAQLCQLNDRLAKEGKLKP
BJeLR viability – BJeLR cell viability loss; hit rate 0.17% among 300,000; BJeLR (HRASV12) viability, CellTiter-Glo ATP luminescence, 48 h; AID 1554; inhibition, % (no concentration beside the values); in the data active = inhibition above about 50%
Numbers without * were called inactive; ? = inconclusive; . = no result shown; + = active, no number. Only some compounds are listed: those with a hit (about 2.1% of all), similar ones and a draw of the others.

SMILES | PrPC TRFRET | PfHsp40 rescue | MazF activator | PrP 5UTR inh | DUSP3 inh | BJeLR viability
O=c1[nH]c(=O)n(-c2ccc(F)cc2)c(O)c1C=Nc1ccccc1N1CCCC1 | -4 | -2 | 206* | -5 | -1 | 5
CCCOc1ccc(C(=O)NNC(=S)NC(=O)CC)cc1 | -3 | 115* | -1 | 14 | 17 | 3
CC1(C)Cc2c(sc3ncnc(N)c23)CO1 | -2 | -1 | 0 | -23 | 14 | 6
Cn1c(CNC(=O)c2ccc(Cl)cc2)nnc1SCC(=O)Nc1sc2c(c1C#N)CCCC2 | -2 | 0 | 106* | -37 | 33 | 1
O=C(NNC(=O)c1cc(Br)ccc1O)c1csc(N2CCOCC2)n1 | . | 76* | 2 | -8 | . | .
N#CC1CC(c2ccc([N+](=O)[O-])cc2)=NN1c1ccc([N+](=O)[O-])cc1 (stereo not drawn) | -2 | 0 | 563* | -19 | 18 | -11
Cc1[nH]n(-c2ccccc2)c(=O)c1/C=N/NC(=O)c1cccc([N+](=O)[O-])c1 | 2 | ? | -8 | -18 | 28 | .
Cn1c(=O)oc2cc(S(=O)(=O)NCCc3ccccc3)ccc21 | -3 | -1 | -9 | 7 | 57* | -2
CC1=CCC[C@@H]2[C@@](C)(CC/C(C)=C/C(=O)O)[C@H](C)CC[C@@]12C | -1 | 58* | -1 | -9 | 0 | 6
Cc1occc1C(=O)N/N=C/c1ccc2c(c1)OCO2 | 5 | -1 | 14 | -89 | 13 | 64*
Cc1ccc(/C=N/n2c(C)cc(C)c(C#N)c2=O)cc1 | -3 | 0 | -8 | -7 | 4 | 2
O=C(/C=C/c1c(F)cccc1Cl)c1ccc(O)cc1 | -3 | 37* | -2 | -18 | 8 | 2
Cc1cc(NC(=S)Nc2ccc(C)c(Cl)c2)n[nH]1 | 11 | 57* | 7 | -69 | 21 | 9
Cc1ccc(C(=O)N2c3ccccc3OCC2C)cc1 (stereo not drawn) | 7 | 7 | 7 | -17 | 20 | -6
O=C(CSc1nc2ccccc2c(=O)n1Cc1ccco1)Nc1cccc(O)c1 | 5 | -2 | 59* | 0 | -11 | -6
CN(C)c1ccc(/C=C2\SC(=S)N(Nc3ncc(C(F)(F)F)cc3Cl)C2=O)cc1 | 4 | 1 | 52* | -22 | 17 | -3
CCOc1ccc(CCNS(=O)(=O)c2c(C)nc3sccn3c2=O)cc1OCC | 4 | . | . | . | . | .
CCOc1ccc(NC(=O)CN(C)C(=O)c2c(-c3ccccc3Cl)noc2C)cc1OCC | 4 | 0 | 6 | -17 | . | 2
COc1ccc(C)cc1NC(=O)CCNS(=O)(=O)c1ccc2c(c1)CC(C)N2C(C)=O (stereo not drawn) | -3 | 0 | 5 | -24 | 4 | -16
CCC(C)C(=O)Nc1nc(C)c(-c2csc(Nc3cc(OC)ccc3OC)n2)s1 (stereo not drawn) | 5 | -2 | 0 | -11 | 51* | 0
CC(=O)Nc1ccc(S(=O)(=O)Nc2ccn(Cc3ccccc3Cl)n2)cc1 | 6 | 1 | 2 | -21 | 0 | 4
O=C1C[C@H](c2ccc3ccccc3c2)N=C2N1/C(=C\c1ccccc1)[C@@H](c1ccccc1C(F)(F)F)N2Cc1ccc2c(c1)OCO2 | 7 | . | . | . | . | .
C#CCSc1nc2sc3c(c2c(=O)n1C)CCC3 | -8 | -1 | -20 | -12 | 58* | -7
COc1cccc(OC)c1C(=O)NC(=S)NNC(=O)[C@H]1C[C@@H]1c1ccccc1 | 5 | 1 | 7 | -38 | 36 | -15
COc1ccccc1NC(=S)NNC(=O)c1ccccc1 | -3 | 29* | 1 | -55 | . | 2
SMILES | PrPC TRFRET | PfHsp40 rescue | MazF activator | PrP 5UTR inh | DUSP3 inh | BJeLR viability
CC(C)COc1ccc(C(=O)Nc2ncn[nH]2)cc1 | -4 | 1 | -18 | -21 | 4 | 5
CC1(C)CC(=O)c2c(nc(SCC(=O)Nc3nsc(-c4ccccc4)n3)c(C#N)c2-c2ccccc2)C1 | -2 | 0 | -48 | -12 | 20 | 59*
O=C(COC(=O)c1ccc([N+](=O)[O-])o1)NCc1ccc2c(c1)OCO2 | -36 | 168* | 0 | -24 | . | .
CCOc1cc(C2C(C#N)=C(N)OC(C)=C2C(C)=O)cc(Br)c1O (stereo not drawn) | -7 | -1 | -116 | -24 | 50* | 0
Cc1cccc(NS(=O)(=O)c2ccc(NC(=O)CN(c3cc([N+](=O)[O-])ccc3C)S(C)(=O)=O)cc2)c1 | 8 | 1 | 5 | 9 | -11 | 69*
Cn1nc(-c2ccccc2)c2nc3ccccc3nc21 | 0 | 1 | + | -23 | 5 | -13
Cc1cc(S(=O)(=O)NC2CC(C)(C)NC(C)(C)C2)c(Cl)cc1Cl | -3 | -1 | 5 | -71 | 60* | 9
Cc1cccc(CCNc2nc3ccccc3n3nnnc23)c1 | -3 | 0 | 9 | 3 | 23 | -13
O=C(Nc1ccc(Br)cc1)Nc1ccccc1F | 23 | -1 | 5 | -100 | 26 | 3
Clc1cc2nc3ccccn3c2cc1Cl | 3 | 152* | 6 | -19 | 30 | -4
Clc1ccc(CCNc2nc3ccccc3n3nnnc23)cc1 | 1 | 1 | -16 | -15 | 50* | -1
CC(C)CNC(=O)[C@H](Cc1ccccc1)NC(=O)c1cccs1 | 0 | 0 | 12 | -30 | 17 | 1
COc1ccc(C2C(O)C(c3c[nH]c4ccccc34)=NN2C(=O)CCl)cc1 (stereo not drawn) | -1 | 0 | 7 | -3 | -1 | 100*
CCCOc1ccc(F)cc1-c1cc(C(=O)NCc2ccco2)[nH]n1 | 5 | . | . | . | . | .
CC1([N+](=O)[O-])COC(C=Cc2ccccc2)OC1 (stereo not drawn) | 0 | 2 | -1 | -20 | . | .
c1ccc(-c2csc(Nc3cccnc3)n2)nc1 | 2 | 0 | -5 | . | 14 | -2
Clc1cccc(-c2nc(-c3ccccn3)no2)c1 | 9 | -2 | 6 | 47 | 26 | 5
CCOC(=O)c1cc(-c2csc(Nc3c(C)cc(C)cc3C)n2)on1 | 3 | 0 | -13 | -10 | 16 | -8
COc1cc(C(=O)Nc2nc(-c3cccs3)cs2)cc(OC)c1OC | -2 | 41* | 5 | -36 | -8 | -12
O=C(CN1CCN(Cc2ccccc2)C1=O)NCCCN1CCOCC1 | 0 | -1 | 7 | -18 | 50* | -5
CC(C)(C)c1ccc(SC2=C[C@@]3(O)CC[C@@H](O)[C@@](Sc4ccc(C(C)(C)C)cc4)(C2=O)[C@H]3O)cc1 | 9 | . | . | . | . | .
CCOC(=O)c1c(-c2ccsc2)csc1N | -5 | -1 | 3 | -6 | 17 | -5
COc1ccc(OC)c(C(=O)Cn2cnc3ccccc3c2=O)c1 | -7 | 0 | 3 | -16 | -3 | 2
